This is part of a sample that, as a whole, favours compounds with a hit. Of some 83,000 tested, about 20% had one in any assay.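 Testing used 96-well plates and a 48-hour single-concentration exposure. Example: -40 means 40% of the starting cells died.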 Active and inactive are the calls of the source. Rule for the calls: active = growth percent below 10; inactive = the rest.
Tests used:
Test in all cases: NCI-60 one-dose screen, 48 h (100 = growth as untreated, 0 = no growth, -100 = all killed)
Details in all cases: 10 µM unless noted
[1] = tested on: DU-145 prostate
[2] = tested on: K-562 leukemia
[3] = tested on: MALME-3M melanoma
[4] = tested on: MDA-MB-231 breast
[5] = tested on: SF-268 CNS
[6] = tested on: SF-295 CNS
[7] = tested on: SF-539 CNS
[8] = tested on: M14 melanoma

Measured: growth

COc1c(C(NC(=O)c2ccccc2)c2sccc2C)cc(Cl)c2cccnc12 (configuration not stated)
inactive: [1] 108% | [2] 105% | [3] 108% | [4] 88.4% | [5] 100% | [6] 103% | [7] 106% | [8] 103%

COc1cc(-c2nc(C(=O)NCC(=O)O)nn2-c2ccc(Cl)cc2)cc(OC)c1OC
inactive: [1] 111% | [2] 89.4% | [3] 111% | [4] 106% | [5] 108% | [6] 95.2% | [7] 102% | [8] 98.5%

CC(N)C(Cc1ccccc1)c1ccc(Cl)cc1 (configuration not stated)
inactive: [1] 110% | [2] 87% | [3] 103% | [4] 61.1% | [5] 92.2% | [6] 83.5% | [7] 90.1% | [8] 82.6%

COc1ccc(CCCc2c3[n+](cc4c(OC)c(OC)ccc24)CCc2cc4c(cc2-3)OCO4)cc1
inactive: [1] 79.3% | [2] 57.8% | [3] 94.4% | [4] 84.6% | [5] 63% | [6] 78.9% | [7] 92.3% | [8] 85.1%

Clc1nc(Cl)c2ncn(CC#CCn3cnc4c(Cl)nc(Cl)nc43)c2n1
active: [1] -87.2% | [2] -13% | [3] -74.5% | [4] -52.6% | [5] -37.8% | [6] 5.67% | [7] -65.7% | [8] 7.78%

COc1ccc2c(c1OC)C(=O)O[C@@H]2[C@H]1c2c(c(C#CC#Cc3ccc(F)c(F)c3)c3c(c2OC)OCO3)CCN1C
inactive: [1] 103% | [2] 87.1% | [3] 91% | [4] 90.9% | [5] 95.9% | [6] 95.6% | [7] 94.9% | [8] 90.6%

Nc1c2c(c(O)c3c1=C(CO)C=N3)=NCCS2
active: [1] -93% | [2] -33.1% | [3] -96.6% | [4] 2.38% | [5] -47.9% | [6] -94.5% | [7] -95.8% | [8] -89.7%

N#Cc1c(NC(=O)c2ccco2)[n+]([O-])c2cc(F)c(F)cc2[n+]1[O-]
inactive: [1] 76.1% | [2] 56.6% | [3] 116% | [4] 96.7% | [5] 89.7% | [6] 106% | [7] 74.8% | [8] 112%

COC(=O)[C@]12CC[C@@H](C)[C@H](C)[C@@H]1C1=CC[C@@H]3[C@@]4(C)C[C@@H](OC(=O)/C=C/c5ccccc5)[C@H](O)[C@@](C)(CO)[C@@H]4[C@H](O)C[C@@]3(C)[C@]1(C)CC2
active: [1] 9.11% | [2] 1.96% | [3] 3.65% | [4] -72.7% | [6] -16.4% | [7] -49.1%
inactive: [5] 17.4% | [8] 16%

Cc1ccccc1Nc1nc2nonc2nc1Nc1cccc(C)c1C
inactive: [1] 71.9% | [2] 39.5% | [3] 78.6% | [4] 72.7% | [5] 72.8% | [6] 41.5% | [7] 88.1% | [8] 58.4%

N#Cc1c(NC(=O)c2cccs2)[n+]([O-])c2ccc(F)cc2[n+]1[O-]
inactive: [1] 103% | [2] 91.3% | [3] 92.4% | [4] 87.2% | [5] 101% | [6] 100% | [7] 98.1% | [8] 101%

CSC1=C(N)C(=O)c2[nH]cc(CO)c2C1=N
active: [1] -94.8% | [2] -24.1% | [3] -96.1% | [4] 2.56% | [5] -69.4% | [6] -97.1% | [7] -96.2% | [8] -83.5%

C[C@@H](C[C@H](CCO)c1cc(C(F)(F)F)cc(C(F)(F)F)c1)c1ccc2ccccc2c1
inactive: [1] 93.2% | [2] 33% | [3] 87.9% | [4] 93.6% | [5] 81.8% | [6] 77.8% | [7] 94.2% | [8] 79.7%

CCCCCCCC(=O)SCC/C=C/[C@@H]1CC(=O)NCc2cccc(n2)C2=N[C@@](C)(CS2)C(=O)N[C@@H](C(C)C)C(=O)N1
inactive: [1] 28.9% | [2] 16% | [4] 21.9% | [5] 53.6% | [7] 48.6% | [8] 35.6%
active: [3] 2.46% | [6] -1.52%

Cc1nn(-c2nc3ccccc3[nH]2)c2c1C(c1ccc(O)cc1)CC(=O)N2 (configuration not stated)
inactive: [1] 99.5% | [2] 97.8% | [3] 100% | [4] 71.9% | [5] 74% | [7] 95.4% | [8] 72%
active: [6] -16.2%

COc1cc2c(cc1OCCCCN1CCN(CC(=O)Nc3ccc(Cl)cc3C(=O)c3ccccc3Cl)CC1)N=CC1CCCN1C2=O (configuration not stated)
active: [1] -95.9% | [2] -53% | [3] -76.8% | [4] -85% | [5] -75.5% | [6] -94.6% | [7] -86.7% | [8] -67.6%

COc1ccc2c(CCCc3ccc(Cl)cc3Cl)c3[n+](cc2c1OC)CCc1cc2c(cc1-3)OCO2
inactive: [1] 17.9% | [5] 12.9%
active: [2] 6.33% | [3] -28.7% | [4] -10% | [6] -19.3% | [7] -46.3% | [8] -24.5%

ClCc1ccc(-c2ccc(Cn3cnc4c(Cl)nc(Cl)nc43)cc2)cc1
active: [1] -93.4% | [2] 9.48% | [3] -20% | [4] -37.7% | [5] -13.5% | [6] -74.2% | [7] -86.9%
inactive: [8] 48.3%

COc1ccc(-c2cc3c(oc2=O)-c2ccccc2OC3OC(C)=O)cc1 (configuration not stated)
inactive: [1] 107% | [2] 62.5% | [3] 107% | [4] 85.7% | [5] 108% | [6] 97.9% | [7] 101% | [8] 101%

O=C(c1ccccc1)C(c1ccccc1)N1CCOCC1 (configuration not stated)
inactive: [1] 107% | [2] 96% | [3] 103% | [4] 105% | [5] 99.1% | [6] 94.9% | [7] 101% | [8] 99.8%

C=CC[n+]1c(/C=C2\Sc3ccccc3N2C)sc(-c2ccccc2)c1-c1ccccc1
active: [2] 7.28% | [3] 4.72% | [6] -17.1%
inactive: [1] 23.4% | [4] 31.4% | [5] 32.9% | [7] 20.3% | [8] 19.7%

COc1cc2c(cc1OCCCCCCN1CCN(c3ncnc4ccccc34)CC1)N=CC1CCCN1C2=O (configuration not stated)
active: [1] 4.65% | [2] -15.9% | [3] -65.9% | [4] -29.1% | [5] -2.27% | [6] -45.5% | [7] -56.3% | [8] -85.5%

O=C(Nc1ccc(N=Nc2ccccc2)cc1)c1cccc2ccccc12
inactive: [1] 85.3% | [2] 21.3% | [3] 71.6% | [4] 65.9% | [5] 77.5% | [6] 57.1% | [7] 69% | [8] 37.6%

O=C(Cc1ccccc1)Nc1nnc(NC2CCN(c3nnc(NC(=O)Cc4ccccc4)s3)CC2)s1
inactive: [1] 91.7% | [2] 87.9% | [3] 82.8% | [4] 77.5% | [5] 91.1% | [6] 56.8% | [7] 93.5% | [8] 85.2%

CC(CCCC(=O)O)c1ccoc1 (configuration not stated)
inactive: [1] 103% | [2] 103% | [3] 96.8% | [4] 109% | [5] 95.8% | [6] 95.4% | [7] 102% | [8] 97.2%

CC1(C=O)NC(=O)NC1=O (configuration not stated)
inactive: [1] 111% | [2] 103% | [3] 118% | [4] 103% | [5] 101% | [6] 103% | [7] 103% | [8] 103%

C=CCC(=O)N[C@H](/C=C/C(=O)O)Cc1ccc(-c2cc(Cl)cc(Cl)c2)cc1
inactive: [1] 106% | [2] 96.7% | [3] 99.9% | [4] 97.9% | [5] 98.7% | [6] 101% | [7] 94.6% | [8] 92.2%

CC(=O)C(C(C)=O)C(c1ccccc1)C(C(C)=O)C(C)=O
inactive: [1] 108% | [2] 95.9% | [3] 108% | [4] 97.5% | [5] 108% | [6] 96.7% | [7] 101% | [8] 96.5%

COc1ccc2c(CCC(c3ccccc3)c3ccccc3)c3[n+](cc2c1OC)CCc1cc2c(cc1-3)OCO2
active: [2] 6.12% | [3] -7.17% | [4] -28.7% | [6] -15.8% | [8] 2.51%
inactive: [1] 18.5% | [5] 19.8% | [7] 13.6%

Reference: PubChem BioAssay (NCI)
